# Assay results taken from publication PMC7862700, “An all-to-all approach to the identification of sequence-specific readers for epigenetic DNA modifications on cytosine”.
# What was measured:
# Experiment in all cases: DAPPL (digital affinity profiling via proximity ligation, sequencing); 10 mM Tris-HCl pH 7.5, 50 mM NaCl, 1 mM DTT, 4% glycerol, room temperature, 30 min; GST-TFs on glutathione beads, 16-mer random dsDNA library, 0.1% formaldehyde crosslink after washing; high values mean tight binding
# FEV = biological target: T1, FEV (Homo sapiens, UniProt Q99581 1-238); conditions: protein: recombinant; tags: N-terminal GST; dsDNA, one strand shown
# T1 sequence: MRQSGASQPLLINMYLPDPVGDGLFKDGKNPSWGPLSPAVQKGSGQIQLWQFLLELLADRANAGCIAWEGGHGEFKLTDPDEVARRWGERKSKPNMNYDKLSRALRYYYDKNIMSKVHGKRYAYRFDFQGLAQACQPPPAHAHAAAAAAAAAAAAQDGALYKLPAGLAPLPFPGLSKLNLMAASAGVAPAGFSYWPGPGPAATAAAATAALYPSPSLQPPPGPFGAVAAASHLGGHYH
# In short: (§1)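 Human transcription factors fused to GST were expressed in yeast, captured on glutathione beads, given DNA barcodes and pooled with a GST-only negative control. Pools were incubated with 200 nmole of a 16-mer random double-stranded DNA library in Tris/NaCl/DTT/glycerol buffer at room temperature for 30 min. They were then washed, crosslinked with 0.1% formaldehyde, proximity-ligated (BsaI/T4 ligase, 1 h, 37 °C), PCR-amplified and sequenced on an Illumina NextSeq500. Binding signal is each 6-mer's read frequency for a factor divided by its frequency for the GST control.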
# ETV5 = ETV5 (Homo sapiens, UniProt P41161 1-510); conditions: protein: recombinant; tags: N-terminal GST; dsDNA, one strand shown
# In short: as §1
# HSF1 = HSF1 (Homo sapiens, UniProt Q00613 1-529); conditions: protein: recombinant; tags: N-terminal GST; chain copies: 3; dsDNA, one strand shown
# In short: as §1
# SPIC = biological target: T2, SPIC (Homo sapiens, UniProt Q8N5J4 1-248); conditions: protein: recombinant; tags: N-terminal GST; dsDNA, one strand shown
# T2 sequence: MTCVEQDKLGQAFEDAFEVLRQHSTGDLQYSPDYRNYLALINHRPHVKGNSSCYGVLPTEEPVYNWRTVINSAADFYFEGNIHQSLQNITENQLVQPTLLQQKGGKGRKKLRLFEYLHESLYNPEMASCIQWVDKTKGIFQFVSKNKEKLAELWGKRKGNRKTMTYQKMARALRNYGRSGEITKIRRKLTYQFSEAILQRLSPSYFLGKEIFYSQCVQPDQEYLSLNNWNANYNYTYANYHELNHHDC
# In short: as §1
# ELF4 = ELF4 (Homo sapiens, UniProt Q99607 1-663); conditions: protein: recombinant; tags: N-terminal GST; dsDNA, one strand shown
# In short: as §1
# ELK4 = biological target: T3, ELK4 (Homo sapiens, UniProt P28324-2 1-405); conditions: protein: recombinant; tags: N-terminal GST; dsDNA, one strand shown
# T3 sequence: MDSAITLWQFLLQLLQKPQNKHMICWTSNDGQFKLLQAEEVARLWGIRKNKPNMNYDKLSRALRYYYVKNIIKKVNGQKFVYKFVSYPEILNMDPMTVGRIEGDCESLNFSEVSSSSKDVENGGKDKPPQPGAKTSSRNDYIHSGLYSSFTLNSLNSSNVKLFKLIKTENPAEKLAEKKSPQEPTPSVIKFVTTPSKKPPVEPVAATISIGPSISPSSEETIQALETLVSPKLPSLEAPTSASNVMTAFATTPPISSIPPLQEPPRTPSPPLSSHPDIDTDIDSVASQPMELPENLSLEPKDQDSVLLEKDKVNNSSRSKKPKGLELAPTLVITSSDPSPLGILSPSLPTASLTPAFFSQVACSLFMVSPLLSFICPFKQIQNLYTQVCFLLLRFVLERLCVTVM
# In short: as §1
# ETV2 = biological target: T4, ETV2 (Homo sapiens, UniProt O00321 1-342); conditions: protein: recombinant; tags: N-terminal GST; dsDNA, one strand shown
# T4 sequence: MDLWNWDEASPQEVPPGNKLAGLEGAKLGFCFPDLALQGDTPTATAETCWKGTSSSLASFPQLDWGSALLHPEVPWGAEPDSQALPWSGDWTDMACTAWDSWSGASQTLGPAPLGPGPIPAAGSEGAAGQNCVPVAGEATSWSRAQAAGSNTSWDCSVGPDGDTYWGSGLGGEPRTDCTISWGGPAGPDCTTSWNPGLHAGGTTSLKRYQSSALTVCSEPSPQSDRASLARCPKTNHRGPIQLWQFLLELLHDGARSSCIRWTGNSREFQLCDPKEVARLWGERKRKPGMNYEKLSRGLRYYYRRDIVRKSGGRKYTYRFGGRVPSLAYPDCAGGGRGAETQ
# In short: as §1
# ELF3 = biological target: T5, ELF3 (Homo sapiens, UniProt P78545 1-371); conditions: protein: recombinant; tags: N-terminal GST; dsDNA, one strand shown
# T5 sequence: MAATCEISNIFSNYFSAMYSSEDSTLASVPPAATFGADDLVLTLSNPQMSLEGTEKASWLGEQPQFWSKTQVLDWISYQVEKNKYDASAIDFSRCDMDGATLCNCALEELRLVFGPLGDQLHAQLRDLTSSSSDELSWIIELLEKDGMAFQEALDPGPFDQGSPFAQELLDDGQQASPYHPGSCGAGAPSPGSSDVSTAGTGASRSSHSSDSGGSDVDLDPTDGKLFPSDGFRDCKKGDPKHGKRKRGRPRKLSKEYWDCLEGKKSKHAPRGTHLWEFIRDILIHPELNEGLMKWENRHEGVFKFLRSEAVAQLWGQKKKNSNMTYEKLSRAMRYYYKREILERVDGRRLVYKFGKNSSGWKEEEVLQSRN
# In short: as §1
# CRX = CRX (Homo sapiens, UniProt O43186 1-299); conditions: protein: recombinant; tags: N-terminal GST; dsDNA, one strand shown
# In short: as §1
# ETV1 = ETV1 (Homo sapiens, UniProt P50549 1-477); conditions: protein: recombinant; tags: N-terminal GST; dsDNA, one strand shown
# In short: as §1
# ERF = biological target: T6, ERF (Homo sapiens, UniProt P50548 1-548); conditions: protein: recombinant; tags: N-terminal GST; dsDNA, one strand shown
# T6 sequence: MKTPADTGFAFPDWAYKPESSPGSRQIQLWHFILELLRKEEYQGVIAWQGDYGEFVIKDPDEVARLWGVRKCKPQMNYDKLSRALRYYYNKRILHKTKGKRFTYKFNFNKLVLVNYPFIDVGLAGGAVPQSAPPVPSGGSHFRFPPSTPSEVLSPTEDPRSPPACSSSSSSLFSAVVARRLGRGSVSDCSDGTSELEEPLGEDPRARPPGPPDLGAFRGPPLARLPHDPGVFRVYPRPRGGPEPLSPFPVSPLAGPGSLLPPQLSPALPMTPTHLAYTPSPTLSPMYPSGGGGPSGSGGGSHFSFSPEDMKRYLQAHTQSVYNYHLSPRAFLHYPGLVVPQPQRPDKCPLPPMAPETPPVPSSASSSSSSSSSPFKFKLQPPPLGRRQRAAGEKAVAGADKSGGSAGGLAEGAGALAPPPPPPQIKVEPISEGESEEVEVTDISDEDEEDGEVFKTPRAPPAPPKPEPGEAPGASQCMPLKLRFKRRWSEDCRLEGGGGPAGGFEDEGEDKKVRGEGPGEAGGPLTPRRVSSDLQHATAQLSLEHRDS
# In short: as §1
# ETV3L = biological target: T7, ETV3L (Homo sapiens, UniProt Q6ZN32 1-361); conditions: protein: recombinant; tags: N-terminal GST; dsDNA, one strand shown
# T7 sequence: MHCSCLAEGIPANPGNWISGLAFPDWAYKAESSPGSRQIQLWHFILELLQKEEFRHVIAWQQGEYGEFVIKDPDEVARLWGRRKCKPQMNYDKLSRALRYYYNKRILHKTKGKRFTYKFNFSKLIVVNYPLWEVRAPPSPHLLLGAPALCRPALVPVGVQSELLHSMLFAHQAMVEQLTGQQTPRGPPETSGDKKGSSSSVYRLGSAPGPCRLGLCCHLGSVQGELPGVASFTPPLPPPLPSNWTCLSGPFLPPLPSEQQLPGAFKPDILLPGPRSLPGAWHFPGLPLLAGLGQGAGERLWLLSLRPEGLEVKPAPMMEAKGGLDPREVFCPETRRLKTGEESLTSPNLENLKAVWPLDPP
# In short: as §1
# ETS2 = biological target: T8, ETS2 (Homo sapiens, UniProt P15036 1-469); conditions: protein: recombinant; tags: N-terminal GST; dsDNA, one strand shown
# T8 sequence: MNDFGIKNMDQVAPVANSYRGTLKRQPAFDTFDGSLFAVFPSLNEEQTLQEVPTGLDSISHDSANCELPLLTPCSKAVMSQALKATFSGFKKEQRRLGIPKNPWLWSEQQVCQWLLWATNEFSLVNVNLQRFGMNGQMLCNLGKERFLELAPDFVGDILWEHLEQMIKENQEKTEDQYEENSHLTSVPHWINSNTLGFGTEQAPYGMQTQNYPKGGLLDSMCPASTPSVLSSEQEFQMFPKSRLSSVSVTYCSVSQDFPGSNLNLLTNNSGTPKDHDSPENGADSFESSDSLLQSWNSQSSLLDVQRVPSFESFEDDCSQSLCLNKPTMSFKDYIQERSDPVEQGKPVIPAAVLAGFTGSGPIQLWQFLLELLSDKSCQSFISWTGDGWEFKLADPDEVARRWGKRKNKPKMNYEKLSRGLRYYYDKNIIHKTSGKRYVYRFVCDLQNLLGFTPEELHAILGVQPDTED
# In short: as §1
# SPDEF = biological target: T9, SPDEF (Homo sapiens, UniProt O95238 1-335); conditions: protein: recombinant; tags: N-terminal GST; dsDNA, one strand shown
# T9 sequence: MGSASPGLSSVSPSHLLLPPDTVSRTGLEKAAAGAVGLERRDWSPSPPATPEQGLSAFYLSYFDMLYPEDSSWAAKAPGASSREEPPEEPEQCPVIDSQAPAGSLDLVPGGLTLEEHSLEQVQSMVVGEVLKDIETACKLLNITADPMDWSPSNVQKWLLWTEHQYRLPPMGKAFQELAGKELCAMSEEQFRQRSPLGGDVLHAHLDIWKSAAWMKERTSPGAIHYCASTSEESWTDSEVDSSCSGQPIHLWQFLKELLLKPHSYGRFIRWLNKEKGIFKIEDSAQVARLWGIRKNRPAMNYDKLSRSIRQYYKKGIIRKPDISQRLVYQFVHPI
# In short: as §1
# ETV7 = biological target: T10, ETV7 (Homo sapiens, UniProt Q9Y603 1-341); conditions: protein: recombinant; tags: N-terminal GST; dsDNA, one strand shown
# T10 sequence: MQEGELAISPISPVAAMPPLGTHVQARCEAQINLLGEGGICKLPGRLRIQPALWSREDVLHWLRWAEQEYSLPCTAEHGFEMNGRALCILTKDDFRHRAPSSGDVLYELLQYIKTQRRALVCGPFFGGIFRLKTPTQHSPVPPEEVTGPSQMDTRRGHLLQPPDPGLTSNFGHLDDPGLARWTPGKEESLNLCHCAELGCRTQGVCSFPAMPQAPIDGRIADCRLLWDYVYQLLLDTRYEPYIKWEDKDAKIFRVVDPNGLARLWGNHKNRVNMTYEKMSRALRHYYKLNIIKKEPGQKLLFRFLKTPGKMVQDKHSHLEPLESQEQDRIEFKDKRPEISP
# In short: as §1
# ELF5 = biological target: T11, ELF5 (Homo sapiens, UniProt Q9UKW6-2 1-255); conditions: protein: recombinant; tags: N-terminal GST; dsDNA, one strand shown
# T11 sequence: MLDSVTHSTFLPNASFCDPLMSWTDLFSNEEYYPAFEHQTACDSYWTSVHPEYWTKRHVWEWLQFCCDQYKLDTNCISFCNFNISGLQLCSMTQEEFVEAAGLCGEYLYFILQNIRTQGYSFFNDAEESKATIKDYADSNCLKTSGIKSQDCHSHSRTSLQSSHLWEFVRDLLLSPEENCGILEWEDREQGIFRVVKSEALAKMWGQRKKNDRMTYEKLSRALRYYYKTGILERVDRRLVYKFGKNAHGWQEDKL
# In short: as §1
# ETV3 = biological target: T12, ETV3 (Homo sapiens, UniProt P41162-2 1-143); conditions: protein: recombinant; tags: N-terminal GST; dsDNA, one strand shown
# T12 sequence: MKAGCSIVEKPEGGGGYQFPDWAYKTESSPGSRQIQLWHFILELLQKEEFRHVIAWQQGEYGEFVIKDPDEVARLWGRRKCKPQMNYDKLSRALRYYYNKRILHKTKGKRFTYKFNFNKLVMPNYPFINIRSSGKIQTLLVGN
# In short: as §1
# ETV6 = ETV6 (Homo sapiens, UniProt P41212 1-452); conditions: protein: recombinant; tags: N-terminal GST; dsDNA, one strand shown
# In short: as §1
# Chain of ETV5 (P41161 whole entry): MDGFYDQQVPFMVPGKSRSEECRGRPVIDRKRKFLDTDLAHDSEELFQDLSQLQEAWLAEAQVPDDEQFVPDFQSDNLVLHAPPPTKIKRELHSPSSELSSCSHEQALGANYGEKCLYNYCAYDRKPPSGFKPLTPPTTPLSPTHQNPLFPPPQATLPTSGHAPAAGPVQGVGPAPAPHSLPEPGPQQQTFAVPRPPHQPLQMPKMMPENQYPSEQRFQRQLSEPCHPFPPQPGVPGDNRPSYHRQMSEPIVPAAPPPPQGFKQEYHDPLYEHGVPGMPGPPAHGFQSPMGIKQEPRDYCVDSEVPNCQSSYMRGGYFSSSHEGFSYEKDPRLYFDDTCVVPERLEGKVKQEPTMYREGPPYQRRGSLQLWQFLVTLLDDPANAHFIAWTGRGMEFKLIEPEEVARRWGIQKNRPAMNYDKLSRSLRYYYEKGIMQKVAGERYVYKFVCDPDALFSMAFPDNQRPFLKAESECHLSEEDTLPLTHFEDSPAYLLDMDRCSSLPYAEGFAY
# Chain of ELF4 (Q99607 whole entry): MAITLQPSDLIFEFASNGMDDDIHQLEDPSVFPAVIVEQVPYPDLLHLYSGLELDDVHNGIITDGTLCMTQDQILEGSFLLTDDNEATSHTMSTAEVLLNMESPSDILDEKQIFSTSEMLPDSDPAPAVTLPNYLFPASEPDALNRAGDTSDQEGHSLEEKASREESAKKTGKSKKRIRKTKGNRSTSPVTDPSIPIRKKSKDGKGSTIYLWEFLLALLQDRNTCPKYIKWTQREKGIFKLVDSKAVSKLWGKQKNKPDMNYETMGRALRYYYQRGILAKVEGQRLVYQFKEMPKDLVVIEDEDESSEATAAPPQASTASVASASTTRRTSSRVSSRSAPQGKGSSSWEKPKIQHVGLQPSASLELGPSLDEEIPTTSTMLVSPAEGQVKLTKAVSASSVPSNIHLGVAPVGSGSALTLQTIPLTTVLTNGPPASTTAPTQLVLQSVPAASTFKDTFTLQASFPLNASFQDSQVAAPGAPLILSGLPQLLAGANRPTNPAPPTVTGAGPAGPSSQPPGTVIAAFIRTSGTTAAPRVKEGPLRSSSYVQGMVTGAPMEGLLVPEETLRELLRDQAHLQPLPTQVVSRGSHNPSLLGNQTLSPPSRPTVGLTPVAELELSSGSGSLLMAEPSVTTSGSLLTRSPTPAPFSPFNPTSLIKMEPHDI
# Chain of CRX (O43186 whole entry): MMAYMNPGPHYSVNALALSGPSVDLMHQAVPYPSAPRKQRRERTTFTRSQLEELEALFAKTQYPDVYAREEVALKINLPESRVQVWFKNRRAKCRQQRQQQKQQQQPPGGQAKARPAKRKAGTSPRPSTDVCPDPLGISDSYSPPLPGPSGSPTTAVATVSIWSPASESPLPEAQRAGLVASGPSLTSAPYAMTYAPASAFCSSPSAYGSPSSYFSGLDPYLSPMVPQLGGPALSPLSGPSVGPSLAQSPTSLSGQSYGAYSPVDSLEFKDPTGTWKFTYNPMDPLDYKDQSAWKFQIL
# Chain of HSF1 (Q00613 whole entry): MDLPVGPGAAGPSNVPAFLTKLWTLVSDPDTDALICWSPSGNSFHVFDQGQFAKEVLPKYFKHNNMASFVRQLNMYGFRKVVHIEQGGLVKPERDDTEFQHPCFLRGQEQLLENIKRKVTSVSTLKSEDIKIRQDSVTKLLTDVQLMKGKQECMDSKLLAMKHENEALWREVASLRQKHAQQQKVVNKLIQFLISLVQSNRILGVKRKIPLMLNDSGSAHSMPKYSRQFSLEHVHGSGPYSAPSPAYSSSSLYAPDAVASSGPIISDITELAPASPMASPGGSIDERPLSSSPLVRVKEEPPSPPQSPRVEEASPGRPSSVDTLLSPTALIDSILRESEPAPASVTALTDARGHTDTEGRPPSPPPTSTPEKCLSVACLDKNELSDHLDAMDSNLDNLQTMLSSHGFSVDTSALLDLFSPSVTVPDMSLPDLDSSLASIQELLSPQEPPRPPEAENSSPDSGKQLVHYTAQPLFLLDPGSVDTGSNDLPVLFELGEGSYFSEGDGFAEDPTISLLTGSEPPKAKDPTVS
# Chain of ETV6 (P41212 whole entry): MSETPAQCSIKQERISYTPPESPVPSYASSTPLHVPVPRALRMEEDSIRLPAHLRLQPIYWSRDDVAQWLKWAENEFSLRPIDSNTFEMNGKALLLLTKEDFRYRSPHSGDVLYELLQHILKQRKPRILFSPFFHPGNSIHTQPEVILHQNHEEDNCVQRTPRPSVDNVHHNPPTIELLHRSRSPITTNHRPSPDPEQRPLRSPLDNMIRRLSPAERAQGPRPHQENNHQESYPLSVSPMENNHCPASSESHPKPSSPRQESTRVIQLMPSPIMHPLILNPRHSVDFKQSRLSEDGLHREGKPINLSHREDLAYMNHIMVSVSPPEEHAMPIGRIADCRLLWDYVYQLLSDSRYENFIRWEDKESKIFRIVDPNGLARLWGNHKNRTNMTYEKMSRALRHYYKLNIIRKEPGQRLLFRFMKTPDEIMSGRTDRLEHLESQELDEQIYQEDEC
# Chain of ETV1 (P50549 whole entry): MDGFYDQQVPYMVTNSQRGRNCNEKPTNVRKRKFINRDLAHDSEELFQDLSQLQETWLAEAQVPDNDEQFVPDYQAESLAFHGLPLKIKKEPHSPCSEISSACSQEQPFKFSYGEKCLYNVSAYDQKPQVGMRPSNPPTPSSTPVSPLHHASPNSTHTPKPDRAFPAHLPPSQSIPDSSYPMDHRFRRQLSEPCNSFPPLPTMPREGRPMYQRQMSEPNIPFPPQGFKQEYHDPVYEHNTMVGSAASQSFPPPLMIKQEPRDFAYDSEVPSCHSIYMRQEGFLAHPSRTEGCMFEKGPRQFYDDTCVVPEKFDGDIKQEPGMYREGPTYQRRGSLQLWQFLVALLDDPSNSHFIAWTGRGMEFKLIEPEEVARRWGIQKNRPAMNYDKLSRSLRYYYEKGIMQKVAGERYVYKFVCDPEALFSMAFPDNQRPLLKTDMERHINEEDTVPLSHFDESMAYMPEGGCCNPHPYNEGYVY
sequence,measurement,setting,value
TACCAA,binding signal,FEV,"1.14 fold enrichment (6-mer frequency, TF over GST control)"
same,binding signal,ETV5,"1.13 fold enrichment (6-mer frequency, TF over GST control)"
same,binding signal,HSF1,"1.14 fold enrichment (6-mer frequency, TF over GST control)"
same,binding signal,SPIC,"1.01 fold enrichment (6-mer frequency, TF over GST control)"
same,binding signal,ELF4,"1.2 fold enrichment (6-mer frequency, TF over GST control)"
same,binding signal,ELK4,"1.23 fold enrichment (6-mer frequency, TF over GST control)"
same,binding signal,ETV2,"1.09 fold enrichment (6-mer frequency, TF over GST control)"
same,binding signal,ELF3,"1.05 fold enrichment (6-mer frequency, TF over GST control)"
same,binding signal,CRX,"1.25 fold enrichment (6-mer frequency, TF over GST control)"
same,binding signal,ETV1,"1.11 fold enrichment (6-mer frequency, TF over GST control)"
same,binding signal,ERF,"1.14 fold enrichment (6-mer frequency, TF over GST control)"
same,binding signal,ETV3L,"1.08 fold enrichment (6-mer frequency, TF over GST control)"
same,binding signal,ETS2,"1.18 fold enrichment (6-mer frequency, TF over GST control)"
same,binding signal,SPDEF,"1.17 fold enrichment (6-mer frequency, TF over GST control)"
same,binding signal,ETV7,"1.13 fold enrichment (6-mer frequency, TF over GST control)"
same,binding signal,ELF5,"1.09 fold enrichment (6-mer frequency, TF over GST control)"
same,binding signal,ETV3,"1.13 fold enrichment (6-mer frequency, TF over GST control)"
same,binding signal,ETV6,"1.17 fold enrichment (6-mer frequency, TF over GST control)"
